# Source: PubChem BioAssay AID1347426 (Functional Genomics Laboratory (NCATS/FGL), 2020)
# Out of some 31,000 sequences screened, about 1,400 (4.5%) were called active. Shown is part of a subset that was picked to be rich in actives. Unmarked numbers belong to inactive results.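 How the source made its calls: active means median seed-adjusted z-score above 1 or below -1; inactive means the rest.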
# Assay: Novel Modifiers of Survival Motor Neuron (SMN) Protein: Gene Identification via Genome-wide siRNA Screen
# Details: HEK293T SMN2-luciferase reporter, siRNA knockdown, 72 h; actives lie on both sides
# From the text: Spinal muscular atrophy (SMA) is the most common neuromuscular autosomal recessive disorder and one of the leading genetic causes of infant death. SMA results from mutations inducing loss of function or deletion in the survival of motor neuron-1 gene (SMN1), leading to deficiency of the survival motor neuron (SMN) protein. Although a second nearly identical gene, SMN2, is retained in humans, its expression primarily produces an aberrantly spliced isoform that is largely unstable and quickly degraded. We performed a genome-wide RNAi screen using a cell-based reporter assay to identify genes and pathways that modulate SMN protein stability. The screen identified over 200 genes that led to the greatest increase or decrease in luciferase expression.
# Using HEK293T cells stably expressing a luciferase reporter that combines the promoter and splicing based cassettes in tandem with the major portion of the native SMN2 cDNA with luciferase, we performed a genome-wide RNAi screen to identify modulators of SMN protein levels. Luciferase is expressed when full-length SMN protein is generated with luminescence signal proportional to SMN protein levels. Our luciferase-based reporter assay was used to screen Ambion Silencer Select Human Druggable Genome siRNA library (10418 genes, 3 unique siRNAs per gene) using lipid-based reverse transfection.
# Briefly, 1 pmol of each siRNA was spotted to a well of a 384-well plate (Corning, Corning, NY) and 20 microL of serum-free DMEM containing […] of Lipofectamine RNAiMax (Life Technologies, Carlsbad, CA) was then added to each well. Transfected cells were maintained at 37 degrees C in 5% CO2 for 72 hours, 20 microL of ONE-Glo Reagent (Promega) was added to wells for luciferase quantification. Raw luminescence reads were normalized to Ambion(R) Silencer(R) Negative Control #2 siRNA, then log10 transformed. A robust statistical measure of median absolute deviation (MAD) to standardize siRNA activities from each screen. Common Seed Analysis was used to help prioritize clean hits as opposed to those appearing to arise from seed based off-target effects. Candidate modulators were defined as the genes having a MAD score greater than 1.0 or less than -1.0.
row,Sequence,median seed-adjusted z-score
1,CCACGAUCGUUCACAAGGATT against KCTD4,0.649
2,GAAGUUUGACCAUGACUUUTT against ACCN5,0.227
3,AGAGAGUGGUUUUUCCUCCTT against WWP2,-0.685
4,GAACAUUUCCAAGUCUGUATT against YSK4,-0.181
5,ACAGUCUUGUGAUCAGAAATT against UHRF1,0.231
6,GGACCUACGUUGCAGUUCATT against SUZ12,-1.65 (active)
7,GGUGCGGAGAGAUGAGAUATT against PPM1M,0
8,GGGAUGUUCUUAGAAGUUUTT against BIK,0.0492
9,AGACAAUGAUCAUAGACAATT against IDH3B,-0.642
10,GCCGGCCUGUGAAAUAUGATT against MAP3K3,-0.182
11,GGCUCGCUUUGAAAAGCUATT against LIN7A,-1.39 (active)
12,GCUUCGUGAGCUUUGAUAATT against BRUNOL5,0.333
13,CAUUCGUUCUUACAAGGAATT against FMNL3,0.481
14,GCCUAGAGGACUACAAGAATT against FZD8,-0.177
15,GGAAUACCUUAUUGAUGUATT against CST8,-0.0126
16,CUUCCUUCGUCUUCACCUATT against FOS,0.343
17,CACGUGCAGAGUGUCGAUATT against EEF1D,0.421
18,CGGAUUCCAGGAAUGCUAATT against EIF5B,1.68 (active)
19,GAAAGUUCAAGUACAGUGATT against CYP2E1,0.81
20,ACCUGGUGGUGUCAACUCATT against PTOV1,0.115
21,CGAAGUUCACUAUCGAACATT against DNAH11,0.104
22,CAACUUUGAGGUAAAGUCATT against PRPF19,-0.485
23,GAUUAUAUUUGUCCAGCUATT against ESR2,-1.1 (active)

row,Sequence,median seed-adjusted z-score
1,CUAUUUCCCUGCCUUCGAATT against GSTA3,0.334
2,GGAUAUGCAUGCAAUCAAATT against ADAM23,-0.0279
3,CACUAUGGAGAAACAAUAUTT against ZNF181,-0.154
4,CAAAGUGACCAAGCAGAGATT against SF3A2,-1.7 (active)
5,GCAGAGCGGAAGUAAGGAUTT against AFMID,-0.515
6,GCAGAGAAAAUAUAACUGATT against NPHP1,-0.0667
7,GGUCAUUAAUUUACAUGAATT against STK17A,0
8,GGCUUAUGGGUGUUCGGAUTT against POLK,-0.102
9,GCAACUUCAUUUCUCAUCUTT against CA6,0.349
10,GCCUAUGAUUUAGGACUAATT against MNDA,0.232
11,GGAUAGUAUGAAUGAUCAATT against SRP54,0.203
12,CCAUUGAAGAGGCUAUGAATT against SPAG7,0.263
13,GCAUGUAAUGAGUAUCACATT against MRS2,1.38 (active)
14,GGAGAGAGCAGUUUCAACATT against HSPB8,0.207
15,GCUCAAAUUGUUUUGCGUUTT against AKR1D1,0.211
16,GCGGAACACGAAGAAGUAATT against TMPRSS11E,0.0512
17,GCAAGGAAGAAAUUUGUGATT against ERCC1,-0.566
18,GGAUAAUACAGUUCGAUUATT against TAF5,-0.192
19,GUGUAUCUAUGGAAGAGCATT against PSMD4,1.46 (active)
20,CAGAGACUGUUAUCCAUUUTT against SLC25A36,0.134
21,CCUCAAGCCUGUAGAAGAATT against SMNDC1,-1.54 (active)
22,UCUUCUAAAUACUUCCUAATT against GJC3,-0.137
23,GGAUAGUUUUUCGAAUUAATT against MYO9A,-0.567

row,Sequence,median seed-adjusted z-score
1,AAACAACUCGAUUUCGAAATT against PCDHB13,-0.293
2,GGCUGGACAGUAAUUCAGATT against ANGPTL4,1.37 (active)
3,GAUCACGUUUGACAACAAATT against MCOLN1,-0.522
4,CACUUGGAGUGGUGAAUCATT against NCL,1.33 (active)
5,GCUCAUUCCUUUUCGAGCATT against PEG3,0.5
6,GAGCUGACCUUGAACGAGATT against CHGB,-1.29 (active)
7,UUAUCACAGAGCAACCUAATT against NUBPL,0.105
8,CUAGAUAUCGUGGACCUCATT against PYDC1,-1.44 (active)
9,AGCAAUAACUCGUGUAGCATT against EFNA2,-0.314
10,ACAUCGUUGUGGUCAAGGUTT against ADAMTS15,0.765
11,GGCCGUUACUGAUUGAGCUTT against CAPN7,0.125
12,CUAAUUCAACAUUACAUCATT against ZNF550,0.131
13,UCACUGUGGUGUAUUUUAATT against PDP2,-0.0726
14,AACUCGCAGUGGUUCAAUUTT against TXNDC8,-0.281
15,GCUCAAAUGGAGAACUAAATT against GALNT8,-0.283
16,GCAGUUGGAGAGAUAAUAATT against VRK1,-0.148
17,CGCGCAACAUCGUCAAGUATT against LPHN1,-1.03 (active)
18,GCGUGGACCCAAAUCAAUATT against KARS,-0.152
19,AGAGAUCACCGAUUACAGATT against ISG20,0.0209
20,GCCCUGGGUGGAUACUUGATT against PIM3,-1.01 (active)
21,AGGCAAACGUGUUCGUGCATT against IGFALS,0.0888
22,GGUCCGUGACGAGAAGUUATT against RAB4A,0.0022
23,GCUCUAAGGUUACGGAAGATT against MCOLN2,-0.0234
